# A selection: hits, their analogues and other compounds. The true share with any hit is near 9.6%.
# L major viab – Leishmania major promastigote growth inhibition; 200,000 compounds, 9% hits; inhibition, % at 10 µM; Leishmania major promastigotes, resazurin fluorescence viability; in the data active = inhibition above about 50%;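 also: promastigotes grown with compound for 44 hours at 28 °C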
# Insulin prom up – MIN6 insulin promoter up-regulation; MIN6 insulin promoter-GFP reporter, high-content imaging; stronger effect = higher value; z-score at 5 µM; 190,000 compounds, 0.3% hits; AID 1625;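 active = z-score above 3 at 5 µM with at least 500 cells counted in the well; inconclusive = wells under 500 cells, flagged as cytotoxic or low count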
# Autophagy HCS – alters autophagy in cells. 190,000 compounds, 0.98% hits. MEF GFP-LC3 puncta imaging; test concentration mostly 10 µM. calls only at 10 µM (by protocol);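 active = percentage of spot-positive cells more than 3 SD above its plate mean, without a fluorescence outlier flag or 80% toxicity; inconclusive = no clear call, values can overlap the other calls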
# HCT116 PTEN-null – growth suppressors of cells with PTEN tumor suppressor deletion; HCT116 PTEN-null viability, CellTiter-Glo, 60 h; stronger effect = lower value; viability, % at 10 µM; 140,000 compounds, 1.2% hits;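 active = viability at or below a set limit, 4 SD under the median of all tested compounds, cut at about 3.7% in these data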;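 also: PTEN knockout HCT116 line with beta catenin targeted HCT116 as companion control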
# Insulin prom inh – TRM-6 insulin promoter activity inhibition | TRM-6 cells (human fetal islet line), insulin promoter-eGFP reporter, imaging; reporter expression induced with tamoxifen | inhibition, % at 2 µM | 130,000 compounds, 0.9% hits;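 active = inhibition above the mean plus 3 SD, with well images judged a real hit on visual review, cut at about 60% in these data, passing the limit was not always enough; inconclusive = inhibition over the cutoff but images rejected on review; inactive = inhibition not above the cutoff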
# HCT116 bCat-KO – beta-catenin-lacking colon tumor cell growth suppression; HCT116 beta-catenin knockout viability, CellTiter-Glo, 60 h; stronger effect = lower value; viability, % at 10 µM; 140,000 compounds, 1.5% hits; AID 818;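 active = viability at or under a set limit, the compound median less 4 SD, cut at about 6% in these data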
# Lmaj promast 1uM – blocks Leishmania major promastigote growth at 1 uM, repeat screen; inhibition, % at 1 µM; shares compounds with L major viab; 1,100 compounds, 13% hits; L. major promastigote growth, resazurin fluorescence, 48 h;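 active = inhibition above about 50% in both repeat tests, limit read from the data; inconclusive = one repeat under the set limit, the other over it; inactive = both repeats under the set limit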
# A number is an active result; - = inactive; ? = inconclusive; . = no result shown; + = active, no number.
SMILES,L major viab,Insulin prom up,Autophagy HCS,HCT116 PTEN-null,Insulin prom inh,HCT116 bCat-KO,Lmaj promast 1uM
O=C(O)c1cnn2c(C(F)F)cc(C(F)F)nc12,-,.,-,-,-,-,.
COc1ccc2c(c1)C(=O)[C@@H](O)[C@H](c1ccc(OC)c(Br)c1)O2,98,-,-,-,-,-,-
COc1ccc(C(=O)NC(=S)NNC(=O)c2cnccn2)cc1,100,-,-,-,-,-,-
Cc1ccc2c(c1)c1c(n2C)C(C(N)=O)CCC1 (configuration not stated),-,-,-,-,-,-,.
Cc1ccc(N2CC(C(=O)N/N=C/c3cccc([N+](=O)[O-])c3)CC2=O)cc1 (configuration not stated),-,-,-,-,-,-,.
CC(C)C(NC(=O)C(c1ccccc1)c1ccccc1)c1nc2ccccc2[nH]1 (configuration not stated),-,.,-,-,-,-,.
N#Cc1c(NC(=O)C2CC(c3c(F)cccc3Cl)=NO2)sc2c1CCC2 (configuration not stated),64,-,-,-,-,-,-
O=C(NCCc1ccccc1)c1c(O)c2cccc3c2n(c1=O)CC3,-,-,-,-,-,-,.
COC(=O)c1ccc(/C=N/n2cnnc2)cc1,-,-,-,-,-,-,.
Cn1cccc1CC(=O)N/N=C/c1ccc([N+](=O)[O-])cc1,.,-,.,.,.,.,.
CCCn1cnc2cc(NCc3ccccn3)ccc21,-,-,-,-,.,-,.
Cc1nn(-c2ccccc2)c(N)c1Sc1cccc([N+](=O)[O-])c1,52,-,-,-,-,-,-
CCOC(=O)C1CCN(S(=O)(=O)c2cccc(-c3csc(C)n3)c2)CC1,-,-,-,-,-,-,.
O=C1C(=O)N(Cc2ccccc2)C(=O)N1CCOc1ccccc1,-,-,-,.,.,.,.
c1ccc(Nc2nc(N3CCNCC3)nc(N3CCOCC3)n2)cc1,-,-,-,-,-,-,.
CN1CCN(S(=O)(=O)c2ccc(NC(=S)NC(=O)c3ccc(Cl)cc3)cc2)CC1,85,-,-,-,.,-,-
Cc1cccc(NC(=O)C2CCCN2C(=O)Oc2ccccc2)c1 (configuration not stated),-,-,-,-,-,-,.
N#C/C(=C\c1cn(CCOc2ccccc2)c2ccccc12)C(=O)NCc1cccs1,55,-,-,-,-,-,-
CCOC(=O)c1ccc(NC(=S)N2CCSC2c2ccc(Cl)cc2)cc1 (configuration not stated),60,-,-,-,.,-,-
Nc1ccccc1Nc1ccccc1,99,-,-,-,-,-,-
CN1CCC(C2(O)c3ccccc3CSc3sccc32)CC1 (configuration not stated),67,-,-,-,-,-,-
CCCc1nc2ccc(NC(=O)c3cccs3)cc2c(=O)n1Cc1ccc(Cl)cc1,72,-,-,-,-,-,-
CCN(CC)c1ccc(CN2CCCCCC2)cc1,90,-,-,-,-,-,-
Cc1ccc(S(=O)(=O)c2ccc(Oc3cccc(C)c3)cc2)cc1,74,-,-,-,-,-,85
O=C(CCc1ccc(S(=O)(=O)NCc2ccccc2)cc1)N1CCN(Cc2ccc3c(c2)OCO3)CC1,-,-,-,-,-,-,.
SMILES,L major viab,Insulin prom up,Autophagy HCS,HCT116 PTEN-null,Insulin prom inh,HCT116 bCat-KO,Lmaj promast 1uM
CC(=O)O[C@@H]1C[C@H]2C(C)(C)C(=O)C=C[C@]2(C)[C@H]2CC[C@@]3(C)[C@H](c4ccoc4)OC(=O)[C@H]4O[C@]43[C@@]21C,100,.,-,-,-,3.9,94
Cc1sc2ncnc(OCC(=O)NC3CCS(=O)(=O)C3)c2c1C (configuration not stated),.,-,.,.,.,.,.
O=S(=O)(CCSc1nc2ccccc2s1)c1nc2ccccc2s1,100,-,-,3.3,-,3.9,54
Clc1ccc(CSc2nnc(CN3CCOCC3)n2-c2ccccc2)cc1Cl,-,-,-,-,-,-,.
O=[N+]([O-])c1ccccc1S(=O)(=O)Oc1ccc(C(=S)N2CCOCC2)cc1,81,-,-,-,-,-,-
COc1ccc2c(-c3ccccc3)cc(SCC(=O)NC3CCS(=O)(=O)C3)nc2c1 (configuration not stated),-,-,-,-,.,-,.
Nc1c(C(=O)NCCN2CCOCC2)c2nc3ccccc3nc2n1CCc1ccccc1F,65,-,+,3.8,.,3.6,-
C=CCc1c(C)nc(SC)nc1Nc1ccc(C)cc1,97,-,-,-,.,-,-
Cn1c(CS(=O)Cc2c(Cl)cccc2Cl)nnc1SCc1c(Cl)cccc1Cl (configuration not stated),-,-,-,-,-,-,.
CCOc1ccc(C2=Nc3ccccc3C(c3ccc(N4CCOCC4)cc3)=NN2)cc1,63,.,-,-,-,-,-
O=C(Nc1cccc2ccccc12)N1CC=C(c2ccccc2)CC1,-,-,-,-,.,-,.
CC(C)(C)c1ccc(OCCNC(=O)c2ncn[nH]2)cc1,70,-,-,-,-,-,-
COc1ccc(N2C3=[N+](CC2(C)O)c2ccccc2CC3)cc1 (configuration not stated),90,-,-,-,-,-,-
COc1ccc(C2=NN(C(=O)c3cccs3)C(O)(C(F)(F)F)C2)cc1 (configuration not stated),-,-,-,.,.,.,.
CC(C)(C)c1ccc(-c2nc(C=O)c3ccccn23)cc1,63,-,-,-,.,-,-
CCN(CC)S(=O)(=O)c1ccc(C)c(NC(=O)CN2CCN(C)CC2)c1,.,-,.,.,.,.,.
CCN1C(=O)NC2=C(C(=O)c3ccccc32)C1c1ccccc1F (configuration not stated),100,-,-,-,.,-,-
Clc1ccc(/C=N/Nc2ccccn2)cc1,-,-,-,.,-,.,.
O=[N+]([O-])c1cc(/C=N/NC(=S)Nc2ccccc2Cl)ccc1Cl,-,-,-,.,.,.,.
COc1ccc(CN(C(=S)Nc2ccccc2)C2CC(=O)N(c3ccc(Cl)cc3)C2=O)cc1 (configuration not stated),99,-,-,-,.,-,-
CN(C)S(=O)(=O)c1cccc(-c2cn3cc(Cl)ccc3n2)c1,99,.,-,-,-,-,-
COc1ccc(OC)c(CC(NC(C)=O)C(=O)NC2CCN(c3nc(OC)nc(OC)n3)CC2)c1 (configuration not stated),-,-,-,.,.,.,.
COCCNC(=S)N(CCc1c(C)[nH]c2ccc(F)cc12)Cc1cccs1,-,-,-,.,-,.,.
CCOCCCNC(=O)C1CCCCN1S(=O)(=O)c1ccc(F)cc1 (configuration not stated),-,-,-,-,-,-,.
Cc1ccc(NC(=S)NC(NC(=O)c2ccco2)C(Cl)(Cl)Cl)cc1 (configuration not stated),83,-,-,-,-,-,-
CC(C)CC(NS(=O)(=O)c1ccc2[nH]c(=O)c(=O)[nH]c2c1)C(=O)O (configuration not stated),-,-,-,.,-,.,.
CCOC(=O)C1CCN(Cc2ccc(N(C)C)cc2)CC1,-,-,-,-,.,-,.
c1ccc(N2CCN(c3ccccc3)C2c2cccs2)cc1,94,.,-,-,.,-,-

# Screening results as filed in PubChem BioAssay.
